Assay results as given in PubChem BioAssay AID1159580 (chemical genetic matrix, 2015).
Values joined by “and” are separate entries in the source; they are usually repeats but may differ in a detail not shown here. Identical values can stand only once. In all, about 5,500 compounds went through this assay and about 2,000 (36%) were called active. Inconclusive results (about 18%) are left out. Cut-off read from the data, not from the text of the source: active = normalized growth mostly below about 0.91 (no sharp cut-off); inconclusive = no clear call, values can overlap the other calls; inactive = mostly above about 0.92. Some of the results follow.

Assay: chemical genetic growth profiling, strain panel (AID 1159580);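 note: tested at 20 µM; growth read once vehicle control cultures reached saturation at 30 °C; 1 = growth at the plate median or of vehicle wells; lower values mean less growth of the strain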
Conditions: S. cerevisiae deletion strains, growth OD

Measured: normalized growth

CC12CCC(=O)C=C1CCC1C2[C@@H](O)CC2(C)C1CC[C@]2(O)C(=O)COP(=O)(O)O (stereo partly drawn)
inactive: locus YAL013W, strain DEP1, stronger effect = lower value 1.02 | locus YAL021C, strain ccr4, stronger effect = lower value 1 | locus YAL026C, strain drs2, stronger effect = lower value 0.999 | locus YAL030W, strain snc1, stronger effect = lower value 1.01 | locus YBL061C, strain skt5, stronger effect = lower value 0.998 | locus YBR009C, strain hhf1, stronger effect = lower value 0.994 | locus YBR021W, strain FUR4, stronger effect = lower value 1.02 | locus YBR023C, strain chs3, stronger effect = lower value 0.992 | locus YBR171W, strain sec66, stronger effect = lower value 1 | locus YBR229C, strain ROT2, stronger effect = lower value 1.01 | locus YBR231C, strain swc5, stronger effect = lower value 0.989 | locus YBR279W, strain paf1, stronger effect = lower value 1 | locus YCL011C, strain gbp2, stronger effect = lower value 0.991 | locus YCL016C, strain dcc1, stronger effect = lower value 0.973 | locus YCL029C, strain bik1, stronger effect = lower value 1.01 | locus YCL061C, strain MRC1, stronger effect = lower value 0.999 | locus YCL069W, strain vba3, stronger effect = lower value 1.01 | locus YCR088W, strain abp1, stronger effect = lower value 0.995 | locus YDL005C, strain med2, stronger effect = lower value 0.997 | locus YDL035C, strain GPR1, stronger effect = lower value 1.01 | locus YDL040C, strain nat1, stronger effect = lower value 1.01 | locus YDL074C, strain BRE1, stronger effect = lower value 1.02 | locus YDL101C, strain DUN1, stronger effect = lower value 1.01 | locus YDL185W, strain tfp1, stronger effect = lower value 1 | locus YDL192W, strain arf1, stronger effect = lower value 1.01 | locus YDR001C, strain nth1, stronger effect = lower value 0.996 | locus YDR069C, strain doa4, stronger effect = lower value 1.01 | locus YDR101C, strain arx1, stronger effect = lower value 1.03 | locus YDR137W, strain rgp1, stronger effect = lower value 0.992 | locus YDR150W, strain NUM1, stronger effect = lower value 1.02 | locus YDR159W, strain sac3, stronger effect = lower value 1 | locus YDR162C, strain NBP2, stronger effect = lower value 1.01 | locus YDR195W, strain ref2 0.992 | locus YDR297W, strain sur2, stronger effect = lower value 0.996 | locus YDR318W, strain mcm21, stronger effect = lower value 0.999 | locus YDR334W, strain swr1, stronger effect = lower value 0.998 | locus YDR335W, strain msn5, stronger effect = lower value 1.01 | locus YDR388W, stronger effect = lower value 1 | locus YDR392W, strain spt3, stronger effect = lower value 0.928 | locus YDR502C, strain sam2, stronger effect = lower value 1 | locus YEL003W, strain gim4, stronger effect = lower value 1 | locus YEL037C, strain rad23, stronger effect = lower value 1.01 | locus YEL061C, strain CIN8 (second series), stronger effect = lower value 1 | locus YEL061C, strain CIN8, stronger effect = lower value 1.02 | locus YER015W, strain faa2, stronger effect = lower value 1 | locus YER016W, strain bim1, stronger effect = lower value 1 | locus YER110C, stronger effect = lower value 1.01 | locus YER111C, strain swi4, stronger effect = lower value 1 | locus YER155C, strain BEM2 (second series), stronger effect = lower value 1.01 | locus YER155C, strain BEM2, stronger effect = lower value 1.01 | locus YER167W, strain BCK2, stronger effect = lower value 1.01 | locus YFR010W, strain ubp6, stronger effect = lower value 1.01 | locus YGL078C, strain dbp3, stronger effect = lower value 0.994 | locus YGL086W, strain mad1, stronger effect = lower value 1 | locus YGL167C, strain pmr1, stronger effect = lower value 0.996 | locus YGL173C, strain kem1, stronger effect = lower value 0.995 | locus YGL227W, strain vid30, stronger effect = lower value 0.996 | locus YGL240W, strain doc1, stronger effect = lower value 1.01 | locus YGL248W, strain PDE1, stronger effect = lower value 1 | locus YGL253W, strain hxk2, stronger effect = lower value 1.01 | locus YGR078C, strain PAC10, stronger effect = lower value 1.01 | locus YGR135W, strain pre9, stronger effect = lower value 0.997 | locus YGR229C, strain SMI1, stronger effect = lower value 1.02 | locus YGR252W, strain gcn5, stronger effect = lower value 0.958 | locus YHR013C, strain ard1, stronger effect = lower value 0.991 | locus YHR027C, strain rpn1, stronger effect = lower value 0.994 | locus YHR030C, strain SLT2, stronger effect = lower value 1.02 and 0.987 | locus YHR079C, strain IRE1 (second series), stronger effect = lower value 1 | locus YHR079C, strain IRE1, stronger effect = lower value 0.96 | locus YHR094C, strain hxt1, stronger effect = lower value 1.01 | locus YHR129C, strain ARP1, stronger effect = lower value 1.01 | locus YHR142W, strain chs7, stronger effect = lower value 0.993 | locus YHR200W, strain rpn10, stronger effect = lower value 1.01 | locus YIL066C, strain RNR3, stronger effect = lower value 1.02 | locus YIL073C, strain SPO22, stronger effect = lower value 1.01 | locus YIL125W, strain kgd1, stronger effect = lower value 0.985 | locus YIR030C, strain dcg1, stronger effect = lower value 1.01 | locus YJL092W, strain hpr5, stronger effect = lower value 1 | locus YJL095W, strain BCK1 (second series), stronger effect = lower value 0.995 | locus YJL095W, strain BCK1, stronger effect = lower value 1.01 and 0.981 | locus YJL115W, strain asf1, stronger effect = lower value 0.997 | locus YJL129C, strain trk1, stronger effect = lower value 1.01 | locus YJL134W, strain LCB3, stronger effect = lower value 1.01 | locus YJL154C, strain vps35, stronger effect = lower value 1 | locus YJL164C, strain tpk1, stronger effect = lower value 0.995 | locus YJL166W, strain qcr8, stronger effect = lower value 0.986 | locus YJL168C, strain set2, stronger effect = lower value 0.998 | locus YJL187C, strain SWE1 (second series), stronger effect = lower value 1.01 | locus YJL187C, strain SWE1, stronger effect = lower value 1 | locus YJR043C, strain POL32, stronger effect = lower value 1.02 | locus YJR066W, strain TOR1, stronger effect = lower value 0.917 | locus YKL009W, strain mrt4, stronger effect = lower value 1.01 | locus YKL068W, stronger effect = lower value 1.01 | locus YKL085W, strain MDH1 (second series), stronger effect = lower value 1 | locus YKL085W, strain MDH1, stronger effect = lower value 1 | locus YKL160W, strain elf1, stronger effect = lower value 0.985 | locus YKL190W, strain CNB1, stronger effect = lower value 1.02 | locus YKR001C, strain vps1, stronger effect = lower value 0.997 | locus YKR026C, strain gcn3, stronger effect = lower value 1.01 | locus YKR091W, strain srl3, stronger effect = lower value 1 | locus YLL001W, strain dnm1, stronger effect = lower value 0.982 | locus YLL026W, stronger effect = lower value 1 | locus YLL041C, strain sdh2, stronger effect = lower value 0.997 | locus YLR027C, strain aat2, stronger effect = lower value 1.01 | locus YLR039C, strain RIC1, stronger effect = lower value 0.976 | locus YLR058C, strain SHM2, stronger effect = lower value 1 | locus YLR102C, strain apc9, stronger effect = lower value 0.998 | locus YLR113W, strain HOG1, stronger effect = lower value 1 | locus YLR221C, strain rsa3, stronger effect = lower value 0.986 | locus YLR258W, strain gsy2, stronger effect = lower value 1.03 | locus YLR262C, strain YPT6 (second series), stronger effect = lower value 0.987 | locus YLR262C, strain YPT6, stronger effect = lower value 1.06 | locus YLR268W, strain sec22, stronger effect = lower value 0.993 | locus YLR320W, strain mms22, stronger effect = lower value 0.994 | locus YLR330W, strain CHS5, stronger effect = lower value 1.01 | locus YLR342W, strain FKS1 (second series), stronger effect = lower value 1 | locus YLR342W, strain FKS1, stronger effect = lower value 1 | locus YLR357W, strain rsc2, stronger effect = lower value 0.998 | locus YLR370C, strain arc18, stronger effect = lower value 1.01 | locus YLR371W, strain rom2, stronger effect = lower value 0.994 | locus YLR384C, strain iki3, stronger effect = lower value 0.995 | locus YLR418C, strain cdc73, stronger effect = lower value 0.982 | locus YML016C, strain PPZ1, stronger effect = lower value 1 | locus YML032C, strain rad52, stronger effect = lower value 0.991 | locus YML120C, strain ndi1, stronger effect = lower value 0.995 | locus YML124C, strain tub3, stronger effect = lower value 0.999 | locus YMR058W, strain fet3, stronger effect = lower value 0.998 | locus YMR078C, strain ctf18, stronger effect = lower value 1 | locus YMR125W, strain sto1, stronger effect = lower value 0.997 | locus YMR129W, stronger effect = lower value 1 | locus YMR205C, strain PFK2, stronger effect = lower value 0.983 | locus YMR223W, strain ubp8, stronger effect = lower value 0.993 | locus YMR231W, strain pep5, stronger effect = lower value 1 | locus YMR263W, strain SAP30, stronger effect = lower value 1.02 | locus YMR307W, strain GAS1, stronger effect = lower value 0.988 | locus YNL067W, strain RPL9B, stronger effect = lower value 1.02 | locus YNL071W, strain lat1, stronger effect = lower value 1 | locus YNL128W, strain TEP1, stronger effect = lower value 1.03 | locus YNL183C, strain NPR1, stronger effect = lower value 0.951 | locus YNL209W, strain ssb2, stronger effect = lower value 1 | locus YNL233W, strain BNI4, stronger effect = lower value 1.01 | locus YNL248C, strain rpa49, stronger effect = lower value 1.01 | locus YNL250W, strain rad50, stronger effect = lower value 1 | locus YNL271C, strain bni1, stronger effect = lower value 1 | locus YNL298W, strain CLA4, stronger effect = lower value 0.992 | locus YNL307C, strain MCK1, stronger effect = lower value 1 | locus YNL322C, strain KRE1 (second series), stronger effect = lower value 0.999 | locus YNR049C, strain mso1, stronger effect = lower value 0.995 | locus YNR052C, strain pop2, stronger effect = lower value 0.998 | locus YOL012C, strain htz1 0.651 | locus YOL147C, strain pex11, stronger effect = lower value 1.01 | locus YOR001W, strain rrp6, stronger effect = lower value 0.989 | locus YOR061W, strain CKA2, stronger effect = lower value 1 | locus YOR069W, strain VPS5, stronger effect = lower value 1.01 | locus YOR070C, strain gyp1, stronger effect = lower value 0.999 | locus YOR080W, strain dia2, stronger effect = lower value 0.999 | locus YOR083W, strain WHI5, stronger effect = lower value 0.993 | locus YOR106W, strain vam3, stronger effect = lower value 0.976 | locus YOR136W, strain idh2, stronger effect = lower value 0.995 | locus YOR144C, strain elg1, stronger effect = lower value 1 | locus YOR184W, strain ser1, stronger effect = lower value 0.992 | locus YOR231W, strain MKK1, stronger effect = lower value 0.981 | locus YOR265W, strain rbl2, stronger effect = lower value 1 | locus YOR270C, strain vph1, stronger effect = lower value 1.01 | locus YOR290C, strain snf2, stronger effect = lower value 0.914 | locus YOR316C, strain cot1, stronger effect = lower value 1.01 | locus YPL051W, strain arl3, stronger effect = lower value 0.986 | locus YPL055C, strain LGE1, stronger effect = lower value 1.01 | locus YPL078C, strain atp4, stronger effect = lower value 0.995 | locus YPL106C, strain sse1, stronger effect = lower value 0.969 | locus YPL240C, strain hsp82, stronger effect = lower value 0.991 | locus YPL241C, strain CIN2, stronger effect = lower value 1.01 | locus YPL256C, strain CLN2, stronger effect = lower value 0.957 | locus YPR119W, strain clb2, stronger effect = lower value 1 | locus YPR141C, strain kar3, stronger effect = lower value 1.01 | locus YPR163C, strain tif3, stronger effect = lower value 1.01 | locus YPR167C, strain met16, stronger effect = lower value 0.998 | strain wtn01, stronger effect = lower value 1
